Screening results deposited in PubChem by several laboratories.
Rows were chosen to be rich in hits. Some 4.2% of all compounds tested hit in one or more screens of this group.
RecA splice inh – Mtb RecA intein splicing inhibitors, primary screen, biochemical, fluorescence, HTS; Protein RecA (Mycobacterium tuberculosis (strain ATCC 25618 / H37Rv)), P9WHJ3; cell-free RecA intein splicing; inhibition, % (test concentration not listed); 0.75% of 290,000 active; in the data active = inhibition above about 30%; inconclusive = no clear call, values can overlap the other calls;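 note: 0% = vehicle wells and 100% = reference inhibitor control wells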
FBA Mtb inh – Mtb FBA enzyme inhibitors, primary screen, biochemical, fluorescence, strain H37Rv; AID 588726, 2011; inhibition, % at 1 µM; purified M. tuberculosis FBA, fluorescence read-out; 2.3% of 360,000 active; in the data active = inhibition above about 27%;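 note: 0% = vehicle and 100% = reference inhibitor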
Target sequence (P9WQA3 whole entry, looked up): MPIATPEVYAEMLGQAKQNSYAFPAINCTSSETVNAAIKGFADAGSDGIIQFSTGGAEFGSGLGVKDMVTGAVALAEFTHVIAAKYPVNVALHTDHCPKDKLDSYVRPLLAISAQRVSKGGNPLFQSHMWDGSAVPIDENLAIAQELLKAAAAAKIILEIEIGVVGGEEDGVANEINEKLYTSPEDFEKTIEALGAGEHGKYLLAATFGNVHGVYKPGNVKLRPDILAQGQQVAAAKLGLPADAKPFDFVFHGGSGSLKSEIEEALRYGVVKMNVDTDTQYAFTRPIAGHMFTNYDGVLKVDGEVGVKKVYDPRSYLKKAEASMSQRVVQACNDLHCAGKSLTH
GDH-TPI counter – GDH-TPI coupling enzyme inhibitors, primary screen, artefact control for M. tuberculosis FBA inhibitor project, biochemical, absorbance, full deck | GDH-TPI coupled enzyme counterscreen, NADH absorbance | inhibition, % at 4.8 µM | 1.2% of 360,000 active | AID 588335, 2011;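 note: 0% = DMSO wells and 100% = wells lacking the enzyme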
CCHF vOTU inh-1 – CCHFV vOTU protease inhibitors, primary screen, biochemical, Pep-AMC substrate, fluorescence | Crimean-Congo hemorrhagic fever virus L polyprotein viral ovarian tumor (vOTU) protease … | inhibition, % at 11.5 µM | 0.55% of 370,000 active | AID 651958, 2012; note: 0% = vehicle wells with enzyme and 100% = no enzyme wells
Mtb bLac sens – beta-lactam sensitization of Mtb H37Rv, H37Rv | M. tuberculosis H37Rv growth with meropenem, percent inhibition | 0.27% of 330,000 active | inhibition, % at 25 µM; call rule not given here;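 note: growth measured after seven days incubation then overnight dye step; 0% = bacteria only wells and 100% = bacteria with antibiotic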
CCHF vOTU inh-2 – CCHFV vOTU protease inhibitors, confirmation, biochemical, Pep-AMC substrate, fluorescence; shares compounds with CCHF vOTU inh-1; Recombinant CCHFV vOTU; inhibition, % at 11.5 µM; 17% of 1,900 active; AID 686976, 2013
* marks the source's active call; other numbers are inactive results; ? = inconclusive; . = no result given. Cut-off read from the data, not from the text of the source, unless noted: active = inhibition above about 30%; inactive = the rest.

SMILES	RecA splice inh	FBA Mtb inh	GDH-TPI counter	CCHF vOTU inh-1	Mtb bLac sens	CCHF vOTU inh-2
O=C(Cc1ccc(Cl)cc1Cl)NC1CCCCCC1	2	-2	4	4	0	.
C[N+]1=C(N)N[C@@]2(C=C3CCCCC3n3c(=O)n(-c4ccccc4)c(=O)n32)C1 (stereo partly specified)	.	.	.	-5	.	.
c1ccc2c(c1)NCC1CCCN21 (stereo unspecified)	-1	-1	4	37*	-3	-1
COC(=O)CC#C[C@@H](C)[C@H](NS(=O)(=O)c1ccc(C)cc1)C(C)(C)C	.	.	.	3	.	.
COCCCNC(=O)c1cc2c(=O)n3cc(C)ccc3nc2nc1NCC1CCCO1 (stereo unspecified)	-421	.	.	.	6	.
CCC(O)c1c(-c2ccccc2)nn(C)c1Cl (stereo unspecified)	-1	1	2	31*	-3	-16
Cc1ccc(-n2c(N)c(C#N)c(-c3ccc(Cl)cc3)c(C#N)c2=O)cc1	-5	4	15	10	-5	.
CCOC(=O)c1cc2sc(C)cc2n1CC(=O)NCc1ccc(F)cc1	-1	-1	8	30*	-6	-17
Cc1cc(N2CCN(CC(C)(C)O)C[C@H]2C)ccc1N1CCN(Cc2ccccc2)[C@H](C)C1	.	.	.	23	.	.
Cc1c(C(=O)N/N=C/c2ccc(-c3ccccc3[N+](=O)[O-])o2)sc(N)c1C#N	3	-1	19	42*	4	-6
COC(=O)[C@]12C[C@H](CC(=O)NCCc3ccccc3OC)C(=O)N(Cc3cccc4ccccc34)C1=C[C@H](COCc1ccccc1)O[C@@H]2C	.	.	.	12	.	.
O=C1OCCN1/N=C/c1ccc([N+](=O)[O-])o1	2	-1	20	35*	37	0
CN[C@H]1C[C@H]2c3[nH]c4c(-c5cccc(C)c5)cccc4c3CCN2C(=O)[C@H]1[C@H](C)O	.	.	.	-12	.	.
CCNC(=S)NNC(=O)c1cnccn1	.	.	.	-2	.	.
CN1c2ccccc2C(O)=C(C(=S)Nc2ccc(Cl)cc2)S1(=O)=O	6	1	48*	31*	59	6
COc1cccc(NS(=O)(=O)c2ccc3c(c2)C2C=CCC2C(c2ccc(C(=O)O)cc2)N3)c1 (stereo unspecified)	13	-3	8	41*	-10	24
CCN(CC)c1nc(N)c2c(N)n(-c3ccccc3C)c(=S)c(C#N)c2c1C#N	6	0	44*	34*	-9	39*
Clc1ccc(CSc2nnc(-c3cccs3)o2)cc1Cl	.	.	.	-4	.	.
CCOc1cc(/C=C/c2cc(C(=O)O)c3ccccc3n2)ccc1OC	-3	1	7	3	-2	.
Cc1nc(N)c(C#N)c(-c2cccnc2)c1-c1ccccc1	-2	4	9	-9	?	.
Nc1[nH][nH]c(=O)c1N=Nc1cccc(Cl)c1	4	-7	7	32*	-2	11
COc1ccc(CN2C3=N[C@H](c4ccccc4)CC(=O)N3/C(=C\c3ccccc3)C2c2ccco2)c(OC)c1 (stereo partly specified)	.	.	.	-2	.	.
O=C(Cc1ccccc1)Nc1ccc(NC(=O)c2ccccc2)nc1	1	-1	0	33*	-7	-18
CN(C)c1ccc(NC(=S)OC2CCC23CCC(c2ccccc2)CC3)cc1 (stereo unspecified)	.	.	.	10	.	.
CCN(CC)CCCN1C(=O)C(=O)/C(=C(/O)c2ccccc2)C1c1cc(OC)ccc1OC (stereo unspecified)	-1	3	2	54*	2	-28
SMILES	RecA splice inh	FBA Mtb inh	GDH-TPI counter	CCHF vOTU inh-1	Mtb bLac sens	CCHF vOTU inh-2
Cc1c(C#N)c(O)[nH]c(=O)c1N=Nc1ccc(Cl)c(C(=O)O)c1	-2	-1	-6	31*	-4	-3
Oc1c(CN2CCCCC2)cc(Br)c2cccnc12	0	1	-7	70*	14	-7
CCOP(=O)(OCC)C(NS(=O)(=O)c1ccccc1)C(Cl)(Cl)Cl (stereo unspecified)	-6	0	1	-4	-3	.
O=S1(=O)NC2c3ccccc3CC2O1 (stereo unspecified)	26	7	-1	37*	1	-5
CCOc1cccc(-c2nnc(SCC(=O)Nc3ccc4c(c3)OCO4)n2N)c1	.	.	.	-4	.	.
CC(=O)Oc1ccc(-c2nc3ccccc3c(=O)o2)cc1	11	0	-3	-5	19	.
O=C(NC(c1ccc(F)cc1)c1ccc2ccccc2n1)C1CCN(CCOc2ccc(F)cc2)CC1 (stereo unspecified)	.	-2	-1	32*	.	-10
COc1cc(-c2coc3c(C(=O)NCc4ccccc4)cccc23)ccc1O	.	-3	0	41*	.	-5
CC(CCN1CCC(C(O)(c2ccccc2)c2ccccc2)CC1)Oc1cc(F)cc(C#N)c1 (stereo unspecified)	.	.	.	20	.	.
CN(C)c1ccc(/C=N/O)cc1	-1	3	7	16	-6	.
CCOc1ccc(NC(=S)Nc2ccc3nsnc3c2)cc1	26	-1	5	118*	98	92*
O=C1C=CC(=O)c2c(O)c(CO)c(CO)c(O)c21	.	2	9	78*	.	69*
CCOc1ccc(N=Cc2ccc([N+](=O)[O-])cc2)c(O)c1	.	-8	12	35*	.	-3
CC(=O)Nc1ccc(/C=N/NC(=O)c2cc3ccccc3nc2C)cc1	-5	0	26	3	6	.
COC(=O)[C@]12CCCCC=C1N(Cc1ccc(OC)cc1)C(=O)[C@@H]2CC(=O)NCc1cccs1	.	.	.	0	.	.
CCC(C(=O)Nc1ccc2c(c1)OCCO2)n1nnc2ccccc2c1=O (stereo unspecified)	4	-2	-1	6	2	.
COc1ccc(-n2c(C)cc(/C=N/Nc3nnc(C)n3N)c2C)cc1	-1	-2	9	91*	88	-8
C=CCN1C(=O)[C@H](CC(=O)N2CCSCC2)[C@@]2(C(=O)OCC)CCCC=C12	.	.	.	1	.	.
Cc1cc(Nc2ccc(Cl)cc2)n2ncnc2n1	1	5	5	-11	5	.
COc1cc(-c2cc(-c3ccc(N)cc3)[nH]c(=O)c2C#N)cc(OC)c1OC	-40	3	23	-6	7	.
Cc1cccn2c(=O)c3cc(C(=O)NC4CCCCCC4)sc3nc12	-64	27	4	-19	1	.
CC1(C)CC(Cc2ccc(C(=O)c3ccccc3)cc2)N(C(=O)OC(C)(C)C)N1 (stereo unspecified)	.	1	20	22	.	.
